From PubChem BioAssay
A selection: hits, their analogues and other compounds. The true share with any hit is near 3.4%.
MITF inh: blocks human microphthalmia-associated transcription factor. inhibition, % at 2.6 µM. 650,000 tested, 0.91% active. O75030. AlphaScreen MITF homodimerization, bead proximity signal; in the data active = inhibition above about 50%;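 also: 0% = vehicle wells with protein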
GPR151 ag: human GPR151 activation | 650,000 tested, 1% active | activation, % at 11.2 µM | AID 1508602 | Q8TDV0 | PathHunter beta-arrestin GPR151 cells, luminescence; in the data active = activation above about 4.9%;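 also: 0% = median of compound wells and 100% = cells with positive control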
Target sequence (Q8TDV0 whole entry, looked up): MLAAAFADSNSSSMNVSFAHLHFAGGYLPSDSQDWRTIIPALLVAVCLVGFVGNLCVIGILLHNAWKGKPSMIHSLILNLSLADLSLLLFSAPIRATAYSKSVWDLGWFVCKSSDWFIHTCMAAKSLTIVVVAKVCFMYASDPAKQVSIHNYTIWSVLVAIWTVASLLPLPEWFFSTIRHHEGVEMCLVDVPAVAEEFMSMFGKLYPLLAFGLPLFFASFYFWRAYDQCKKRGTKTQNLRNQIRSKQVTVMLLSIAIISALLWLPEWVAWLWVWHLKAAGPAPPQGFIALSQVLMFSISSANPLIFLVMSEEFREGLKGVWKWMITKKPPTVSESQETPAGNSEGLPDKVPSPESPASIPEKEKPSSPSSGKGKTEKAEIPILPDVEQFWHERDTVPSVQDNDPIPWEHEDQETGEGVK
TEAD-YAP block: TEAD-YAP interaction inhibition; HEK-TIYL cells, TEAD-Gal4/YAP UAS-luciferase luminescence; inhibition, % at 9.12 µM; 640,000 tested, 1.4% active; AID 1259422; in the data active = inhibition above about 32%;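 also: 0% = median of test compound wells and 100% = reference inhibitor wells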
FBW7 act: human FBW7 E3 ligase activation, primary screen. AlphaScreen FBW7–phospho-cyclin E peptide binding, activator screen. 650,000 tested, 0.13% active. AID 1259310. normalized activity (activation), % at 26.1 µM; in the data active = normalized activity above about 1.9%;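 also: purified mutant Fbw7 with reduced substrate affinity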
An asterisk follows results filed as active; . = not tested or not shown; ! = a repeat was not active.

SMILES	MITF inh	GPR151 ag	TEAD-YAP block	FBW7 act
COc1ccc(CCNC(=O)c2cnc(Nc3ccc(N4CCOCC4)cc3)s2)cc1	-1.4	2.6	-12.8	0.2
Cc1nc2ccccc2n1CC(O)Cn1c2ccc(Cl)cc2c2cc(Cl)ccc21 (centres undefined)	16.8	-2.1	2.9	0.0
CC(=O)[C@]1(O)Cc2c(O)c3c(c(O)c2[C@@H](O[C@H]2C[C@H](N)[C@H](O)[C@H](C)O2)C1)C(=O)c1ccccc1C3=O	12.4	1.0	-32.6	-0.2
Cc1ccc(S(=O)(=O)NCc2ccccc2)cc1	6.5	-1.3	.	0.1
CCN1/C(=C/c2ccc3cc(OC)ccc3[n+]2CC)Sc2ccc(Cl)cc21	2.3	0.5	77.1*	-0.2
COc1ccc(NC(=O)CSc2nc3ccccc3nc2Cc2ccccc2OC)cc1Cl	-11.8	-0.8	10.8	0.4
NC(=O)c1ccccc1N=Cc1ccc(Br)s1	13.8	3.3	8.0	0.1
Fc1ccc2nc(-c3nc4ccc(-c5ccncc5)cc4[nH]3)[nH]c2c1	10.6	3.0	-21.9	2.6*
CC(C)(C)c1ccc(-c2nc3cc(NC(=O)c4ccc(Br)o4)ccc3o2)cc1	-9.7	0.1	37.0*	0.3
CCOC(=O)C/C(C)=N/c1ccnn1-c1ccccc1	2.2	-4.0	76.4*	-0.1
Cc1cc(NCCOc2ccccc2)nc(Nc2ccc(-n3ccnc3)cc2)n1	1.3	4.9	40.2*	-0.2
Clc1ccc(OCc2cn3ccccc3n2)cc1	-0.7	-3.1	-28.2	0.0
Cc1nn(-c2nc3ccccc3[nH]2)c(=O)c2ccccc12	2.2	-8.8	97.4*	0.0
COc1ccc(N/C=C/C(=O)c2cc(OC)c(OC)c(OC)c2)cc1	15.1	-1.3	42.0*	0.2
CC1Cc2ccccc2N1CC(=O)Nc1sc2c(c1C(N)=O)CCC2 (centres undefined)	0.5	2.0	7.1	0.0
Cc1occc1C(=O)N/N=C/c1c(O)ccc2ccccc12	-8.8	0.5	46.7*	-0.7
CC(C)n1c(Nc2ccc3ncccc3c2)nc2c(Nc3ccc(N4CCOCC4)cc3)ncnc21	-8.0	0.8	-14.9	0.0
CCOc1ccc(C2C(C(=O)OCCSCC)=C(C)NC3=C2C(=O)C(C(=O)OC)C(C)C3)cc1 (centres undefined)	6.7	-1.3	12.1	0.7
COC1CCN(c2ncn(-c3ccc(Nc4nccc(-c5cc(F)cc(N(C)C)c5)n4)cc3)n2)CC1	5.2	1.1	16.0	0.3
O=C(NCCc1ccccc1)c1ccccc1Cl	3.2	-4.4	33.3*	-0.1
Cc1ccc(OCC(=O)Nc2ccc(Cl)cn2)c(Br)c1	-6.2	-1.9	40.1*	0.0
NS(=O)(=O)c1ccc(CNc2ccc3ncc(-c4ccc(O)cc4)n3n2)cc1	-1.9	-0.7	-0.6	-0.2
COc1ccc(C2CC(=O)C3=C(C2)NC(C)=C(C(=O)OC2CCCC2)C3c2ccc(Cl)cc2)cc1 (centres undefined)	-12.5	1.7	-1.8	-0.1
COc1cc(C2C(C(=O)OCc3ccccc3)=C(C)NC(C)=C2C(=O)OCc2ccccc2)ccc1O	12.2	0.3	5.6	0.6
CC(C)NCC(O)COc1ccc2c(c1)CCC2 (centres undefined)	-7.8	-1.9	22.6	0.1
SMILES	MITF inh	GPR151 ag	TEAD-YAP block	FBW7 act
COc1ccc(S(=O)(=O)N2CCN(CC(=O)c3ccc(O)c(O)c3)CC2)cc1	81.0*	-1.7	-1.6	-0.1
C/C(=N\OC(=O)c1cccc(C(F)(F)F)c1)c1nccs1	-12.5	-0.2	-8.4	0.0
CC(=O)c1ccc(N=Nc2ccc(O)cc2)cc1	15.8	-8.4	98.9*	-0.1
CCOc1ccc(NC(=O)c2ccc(C(=O)Nc3ccc(OCC)cc3)cc2)cc1	8.1	3.0	-6.0	-0.2
Cc1nc(NC(=O)CSc2ncccc2-c2nc3ccccc3[nH]2)sc1C	-13.3	1.1	73.0*	0.2
COC(=O)Cn1c(=O)c2c(nc(-n3nc(C)c(C)c3C)n2Cc2ccccc2)n(C)c1=O	-7.6	1.9	-1.7	0.0
O=C1CN(C(=O)c2cc([N+](=O)[O-])ccc2Cl)c2ccccc2N1	-0.6	0.2	59.4*	0.0
CN1/C(=C/c2cccc[n+]2C)C=Cc2ccccc21	11.7	2.7	71.4*	0.0
O=C(NCCCc1ccccc1)c1cc([N+](=O)[O-])ccc1Cl	7.5	0.0	53.0*	0.8
CCOC(=O)C1=C(C)NC(=S)NC1c1cc(C)ccc1C (centres undefined)	20.3	-0.1	9.1	0.2
Cc1ccc(NC(=O)/C=C/c2ccco2)nc1	3.1	-0.5	24.1	0.1
Cc1ccc(-c2nc3ccccc3s2)cc1[N+](=O)[O-]	-0.7	0.9	-31.7	-0.2
Cc1ccc(-c2ccc(-c3nnc(N)o3)s2)s1	-2.6	-3.8	-23.8	2.3*
COc1ccc([N+](=O)[O-])cc1NC(=O)c1ccc(C(C)(C)C)cc1	16.5	0.4	8.6	0.3
Oc1ccc(/C=C/c2cc(O)cc(O)c2)cc1	-6.3	-6.2	89.1*!	0.5
COc1cccc(C2(CC(=O)N3CCN(C)C(C)C3)CC(=O)N(CCN(C)C)C2=O)c1 (centres undefined)	5.9	0.5	5.2	0.3
COC(=O)c1ccc(C(=O)OC)c(NS(=O)(=O)c2cc(Cl)ccc2Cl)c1	-13.6	1.2	1.5	0.2
COc1ccc(-c2ccc(C(=O)NCc3ccco3)c(N(C)C)n2)cc1	-11.4	-1.4	-5.5	0.2
CC(=O)NC1=NN(C(C)=O)C(C)(c2ccccc2)S1 (centres undefined)	-4.1	-0.6	61.4*	-0.2
O=C(Cc1n[nH]c(=O)c2ccccc12)OCC(=O)c1ccc2c(c1)OCCO2	2.7	-2.1	49.6*	0.0
O=C(NCCc1ccccc1)c1ccc(Cl)cc1	17.8	-5.7	64.1*	0.1
Cc1nc(NC(=O)COc2ccc(Cl)cc2Cl)sc1C	6.6	-7.3	74.0*	-0.3
c1ccc2c(-c3csc(NC4CCCC4)n3)c[nH]c2c1	0.7	-0.1	-9.1	5.4*
CCCOC(=O)c1ccc(NC(=O)C(Cl)(Cl)Cl)cc1	-5.0	-1.7	-27.0	0.0
CCCCc1ccc(C(=O)Nc2cnc3ccccc3c2)cc1	5.9	-2.0	39.6*	0.2
SMILES	MITF inh	GPR151 ag	TEAD-YAP block	FBW7 act
COc1ccc(CCNc2cc(C)nc(N3CCOCC3)n2)cc1	2.1	1.5	-9.5	-0.1
O=C(Nc1ccc(-c2nc3ccccc3o2)cc1)C1CCN(C(=O)C2CCCC2)CC1	51.8*	-0.8	-11.1	0.0
COc1ccc(C(CC(=O)NCc2cccs2)N2Cc3ccccc3C2=O)cc1OC (centres undefined)	-20.1	-0.1	3.1	0.1
COc1ccc(C2CC(=O)C3=C(C2)NC(C)=C(C(=O)OC2CCCCC2)C3c2ccc(F)cc2)cc1 (centres undefined)	6.6	1.0	6.9	0.4
O=c1cnn([C@@H]2O[C@H](CO)[C@@H](O)[C@H]2O)c(=O)[nH]1	-2.2	0.8	47.7*	-0.1
Cc1nc2cc(-c3nc4ccccc4s3)ccc2n1-c1ccccc1	-13.0	1.9	59.1*	-0.1
CC(=O)c1ccc(C(=O)OCc2nc3ccccc3s2)cc1	-2.4	0.1	2.4	0.1
CC(C)n1cnc2c(NC3CCN(Cc4ccccc4)CC3)nc(NCc3cccnc3)nc21	16.4	-2.1	76.4*	0.3
